# Source: the supplement of paper PMC8728848
# The sample as a whole holds a higher share of the strongest signals than the screen did.
# B1: SspB A3vp1 (Streptococcus gordonii), Q54186 (protein)
# chain: MTNEADYQAKLAAYQTELARVQKANADAKATYEKAVEDNKAKNAAIKAENEEIKQRNAVAKTDYEAKLAKYEADLAKYKKEFAAYTAALAEAESKKKQDGYLSEPRSQSLNFKSEPNAIRTIDSSVHQYGQQELDALVKSWGISPTNPDRKKSRAYSYFNAINSNNTYAKLVLEKDKPVDVTYTGLKNSSFNGKKISKVVYTYTLKETGFNDGTKMTMFASSDPTVTAWYNDYFTSTNINVKVKFYDEEGQLMNLTGGLVNFSSLNRGNGSGAIDKDAIESVRNFNGRYIPISGSSIKIHENNSAYADSSNAEKSLGARWNTSEWDTTSSPNNWYGAIVGEITQSEISFNMASSKSGNIWFAFNSNINAIGVPTKPVAPTAPTQPMYETEKPLEPAPVAPSYENEPTPPVKTPDQPEPSKPAAALEHHHHHH
# Experiments:
# Experiment in all cases: glycan array binding signal (z-score within array); higher = stronger binding
# Conditions in all cases: glycan notation: IUPAC condensed, linker removed
# Gal3S(b1-3)GalNAc = molecular target: Gal3S(b1-3)GalNAc
# Outline: (§1)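 Glycan array data were curated from 3228 arrays in the Consortium for Functional Glycomics database and kept only where the protein sequence was available. Glycan names were converted to IUPAC-condensed notation, and columns mapping to the same glycan were averaged. The binding signal is a within-array Z-score, averaged across arrays of the same protein sequence at different concentrations or buffers and across linkers. Negative Z-scores can be read as non-binding.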
# Gal3S6S(b1-4)GlcNAc = molecular target: Gal3S6S(b1-4)GlcNAc
# Outline: as §1
# Gal4S(b1-4)GlcNAc = molecular target: Gal4S(b1-4)GlcNAc
# Outline: as §1
# Gal6S(b1-4)GlcNAc = molecular target: Gal6S(b1-4)GlcNAc
# Outline: as §1
# GalNAc(b1-3)Gal = molecular target: GalNAc(b1-3)Gal
# Outline: as §1
# [1] = molecular target: GalNAc(b1-3)Gal(a1-6)Gal(b1-4)Glc
# Outline: as §1
# GalNAc6S(b1-4)GlcNAc = molecular target: GalNAc6S(b1-4)GlcNAc
# Outline: as §1
# [2] = molecular target: Glc(a1-4)Glc(a1-4)Glc(a1-4)Glc
# Outline: as §1
# [3] = molecular target: GlcA3S(b1-3)Gal(b1-4)GlcNAc(b1-2)Man
# Outline: as §1
# [4] = molecular target: GlcNAc(a1-3)Gal(b1-4)GlcNAc
# Outline: as §1
# [5] = molecular target: GlcNAc(a1-4)Gal(b1-4)GlcNAc
# Outline: as §1
# [6] = molecular target: GlcNAc(b1-2)[GlcNAc(b1-6)]Man(a1-6)[GlcNAc(b1-4)][GlcNAc(b1-2)Man(a1-3)]Man(b1-4)GlcNAc(b1-4)GlcNAc
# Outline: as §1
# GlcNAc(b1-3)Fuc = molecular target: GlcNAc(b1-3)Fuc
# Outline: as §1
# [7] = molecular target: GlcNAc(b1-3)Gal(b1-4)GlcNAc(b1-3)Gal(b1-4)GlcNAc(b1-2)Man(a1-3)[GlcNAc(b1-3)Gal(b1-4)GlcNAc(b1-3)Gal(b1-4)GlcNAc(b1-2)Man(a1-6)]Man(b1-4)GlcNAc(b1-4)[Fuc(a1-6)]GlcNAc
# Outline: as §1
# [8] = molecular target: GlcNAc(b1-3)Gal(b1-4)GlcNAc(b1-3)Gal(b1-4)GlcNAc(b1-3)Gal(b1-4)GlcNAc(b1-2)[GlcNAc(b1-3)Gal(b1-4)GlcNAc(b1-3)Gal(b1-4)GlcNAc(b1-3)Gal(b1-4)GlcNAc(b1-6)]Man(a1-6)[GlcNAc(b1-3)Gal(b1-4)GlcNAc(b1-3)Gal(b1-4)GlcNAc(b1-3)Gal(b1-4)GlcNAc(b1-2)Man(a1-3)]Man(b1-4)GlcNAc(b1-4)[Fuc(a1-6)]GlcNAc
# Outline: as §1
# Kdn(a2-3)Gal(b1-3)GlcNAc = molecular target: Kdn(a2-3)Gal(b1-3)GlcNAc
# Outline: as §1
# [9] = molecular target: Man(a1-2)Man(a1-3)[Man(a1-2)Man(a1-6)]Man
# Outline: as §1
# Neu5Ac(a2-3)Gal = molecular target: Neu5Ac(a2-3)Gal
# Outline: as §1
# [10] = molecular target: Neu5Ac(a2-3)Gal(b1-3)GalNAc6S
# Outline: as §1
# [11] = molecular target: Neu5Ac(a2-3)Gal(b1-4)GlcNAc(b1-2)Man
# Outline: as §1
# [12] = molecular target: Neu5Ac(a2-3)Gal(b1-4)GlcNAc(b1-3)Gal
# Outline: as §1
# [13] = molecular target: Neu5Ac(a2-3)Gal(b1-4)GlcNAc(b1-3)Gal(b1-4)GlcNAc(b1-2)Man(a1-3)[Neu5Ac(a2-3)Gal(b1-4)GlcNAc(b1-3)Gal(b1-4)GlcNAc(b1-2)Man(a1-6)]Man(b1-4)GlcNAc(b1-4)GlcNAc
# Outline: as §1
# [14] = molecular target: Neu5Ac(a2-3)Gal(b1-4)GlcNAc(b1-3)GalNAc
# Outline: as §1
# [15] = molecular target: Neu5Ac(a2-3)Gal(b1-4)GlcNAc6S
# Outline: as §1
# [16] = molecular target: Neu5Ac(a2-3)Gal(b1-4)[Fuc(a1-3)]GlcNAc(b1-6)[Neu5Ac(a2-3)Gal(b1-3)]GalNAc
# Outline: as §1
# [17] = molecular target: Neu5Ac(a2-6)Gal(b1-4)GlcNAc(b1-3)Gal(b1-4)GlcNAc(b1-3)Gal(b1-4)GlcNAc(b1-2)Man(a1-3)[Neu5Ac(a2-6)Gal(b1-4)GlcNAc(b1-3)Gal(b1-4)GlcNAc(b1-3)Gal(b1-4)GlcNAc(b1-2)Man(a1-6)]GalNAc
# Outline: as §1
# [18] = molecular target: Neu5Ac(a2-6)Gal(b1-4)GlcNAc6S
# Outline: as §1
# Neu5Ac(a2-8)Neu5Ac = molecular target: Neu5Ac(a2-8)Neu5Ac
# Outline: as §1
# [19] = molecular target: Neu5Ac(a2-8)Neu5Ac(a2-3)Gal(b1-4)GlcNAc
# Outline: as §1
# [20] = molecular target: Neu5Ac(a2-8)Neu5Ac(a2-3)[GalNAc(b1-4)]Gal(b1-4)Glc
# Outline: as §1
binder,measurement,setting,value
B1,glycan array binding signal (z-score),Gal3S(b1-3)GalNAc,0.06
same,glycan array binding signal (z-score),Gal3S6S(b1-4)GlcNAc,-0.52
same,glycan array binding signal (z-score),Gal4S(b1-4)GlcNAc,0.061
same,glycan array binding signal (z-score),Gal6S(b1-4)GlcNAc,-0.624
same,glycan array binding signal (z-score),GalNAc(b1-3)Gal,0.001
same,glycan array binding signal (z-score),[1],0.652
same,glycan array binding signal (z-score),GalNAc6S(b1-4)GlcNAc,-0.623
same,glycan array binding signal (z-score),[2],-0.964
same,glycan array binding signal (z-score),[3],-1.19
same,glycan array binding signal (z-score),[4],-0.25
same,glycan array binding signal (z-score),[5],-0.84
same,glycan array binding signal (z-score),[6],-0.233
same,glycan array binding signal (z-score),GlcNAc(b1-3)Fuc,-0.426
same,glycan array binding signal (z-score),[7],1.62
same,glycan array binding signal (z-score),[8],-0.133
same,glycan array binding signal (z-score),Kdn(a2-3)Gal(b1-3)GlcNAc,-0.933
same,glycan array binding signal (z-score),[9],-0.889
same,glycan array binding signal (z-score),Neu5Ac(a2-3)Gal,-0.167
same,glycan array binding signal (z-score),[10],-0.287
same,glycan array binding signal (z-score),[11],1.88
same,glycan array binding signal (z-score),[12],-0.803
same,glycan array binding signal (z-score),[13],3.69
same,glycan array binding signal (z-score),[14],-0.47
same,glycan array binding signal (z-score),[15],-0.678
same,glycan array binding signal (z-score),[16],5.21
same,glycan array binding signal (z-score),[17],1.36
same,glycan array binding signal (z-score),[18],-0.165
same,glycan array binding signal (z-score),Neu5Ac(a2-8)Neu5Ac,-0.582
same,glycan array binding signal (z-score),[19],-1.25
same,glycan array binding signal (z-score),[20],-0.166
